Reference: PubChem BioAssay AID463173 (ICCB-Longwood Screening Facility, Harvard Medical School, 2010)
The campaign covered roughly 52,000 compounds. About 4,300 (8.3%) were called active. The sample holds actives, similar compounds and a random draw of the others, so the mix is not that of the screen. Rule as the data show it: active = survival mostly below about 52% (no sharp cut-off); inactive = mostly above about 56%.

These compounds were tested on DeltatarO mutant (assay: S. aureus survival, RN4220 and DeltatarO strains – OD600, teichoic acid synthesis inhibitors, primary screen (AID 463173)). Settings: S. aureus RN4220 wild type/DeltatarO growth, OD600, 18 h, hits give low values, screened at 18.75 µg/mL (by protocol).

Row | Structure (SMILES) | survival
1 | COc1cccc(C(=O)Nc2c3c(nn2-c2ccc(C)cc2C)CS(=O)(=O)C3)c1OC | 116% (inactive)
2 | COc1ccc(NC(=O)NCC2CCN(Cc3ccccc3F)CC2)c(OC)c1 | 96% (inactive)
3 | CCOc1ccccc1N(CC)C(=O)c1noc2c1COc1ccc(C)cc1-2 | 67% (inactive)
4 | CN(C)c1ccc(C(CNS(=O)(=O)c2ccc(F)cc2)N2CCCC2)cc1 (stereo not drawn) | 106% (inactive)
5 | COC(=O)c1ccc(NC(=O)CN2CCCN(Cc3ccc(Cl)cc3)S2(=O)=O)cc1 | 94% (inactive)
6 | Cn1cc(S(=O)(=O)c2ccccc2)c(=O)c2cc(F)c(N3CCN(c4ccccc4)CC3)cc21 | 116% (inactive)
7 | COC(=O)CSc1ncc2c(n1)-c1ccccc1N(Cc1ccc(Cl)cc1)S2(=O)=O | 69% (inactive)
8 | Cc1nnc(SCC(=O)Nc2ccc(N(C)C)cc2)[nH]c1=O | 77% (inactive)
9 | CCOC(=O)c1ccc(Nc2nc3ccccc3nc2NS(=O)(=O)c2ccc(Cl)cc2)cc1 | 37% (active)
10 | O=C(CN1C(=O)COc2ccc(S(=O)(=O)N3CCCCCC3)cc21)N1CCN(c2cccc(Cl)c2)CC1 | 95% (inactive)
11 | CCCn1c2ccccc2c2cnn(CC(=O)Nc3ccc(C)cc3Br)c(=O)c21 | 94% (inactive)
12 | Cc1ccc(CCNS(=O)(=O)c2c(C)nc3sc(C)c(C)n3c2=O)cc1 | 82% (inactive)
13 | CN(C)c1ccc(C(CNS(=O)(=O)c2ccc(Cl)cc2)N2CCOCC2)cc1 (stereo not drawn) | 37% (active)
14 | COc1ccc(Cn2c(SCc3ccc(C(=O)NCc4cccs4)cc3)nc3cccnc32)cc1 | 63% (inactive)
15 | CCn1ccc2c(OCC(=O)Nc3ccc(OC)cc3OC)cccc2c1=O | 20% (active)
16 | CCOC(=O)CCNC(=O)N1CCN(S(=O)(=O)c2ccc3c(ccn3C)c2)CC1 | 89% (inactive)
17 | CCn1cc(C(=O)Nc2cccc(Cl)c2)c2cc(OC)c(OC)cc2c1=O | 46% (active)
18 | Cc1cc(N2CCC(C)CC2)nc2ccc(NC(=O)CCC(=O)N3CCN(c4ccccc4F)CC3)cc12 | 52% (inactive)
19 | Cc1cc(-n2c(C)nc3ccccc3c2=O)ccc1NC(=O)c1ccc([N+](=O)[O-])cc1 | 83% (inactive)
20 | CC1Cc2cc(S(=O)(=O)CCC(=O)Nc3ccccc3F)ccc2N1C(=O)C1CC1 (stereo not drawn) | 100% (inactive)

Row | Structure (SMILES) | survival
21 | CC(C)(C)c1ccc(-c2nc(S(=O)(=O)c3ccccc3)c(N3CCOCC3)o2)cc1 | 37% (active)
22 | Cc1cc(C)c(Nc2nn3c(=O)c4cc5c(cc4nc3s2)OCO5)c(C)c1 | 51% (inactive)
23 | COc1ccc(CNC(=O)c2cc3ccccn3n2)c(OC)c1 | 71% (inactive)
24 | COc1cccc2sc(N(Cc3cccnc3)C(=O)c3ccc4c(c3)OCCO4)nc12 | 72% (inactive)
25 | O=C(NCCc1ccc(Cl)cc1)c1ccc2c(c1)N(Cc1ccc(F)cc1)C(=O)CS2 | 37% (active)
26 | CCc1ccc(-c2nn(CC(=O)NC3CCCCC3)c3c2cnc2ccc(OC)cc23)cc1 | 98% (inactive)
27 | CCCSCCCNC(=O)C1CCN(C(=O)c2cc3sccc3n2C)CC1 | 109% (inactive)
28 | O=C1c2[nH]nc(-c3ccccc3O)c2C(c2ccccc2F)N1Cc1cccnc1 (stereo not drawn) | 87% (inactive)
29 | CC1=Nc2cc(C(=O)N3CCC(C)CC3)ccc2Sc2ccc(Cl)cc21 | 90% (inactive)
30 | CCOC(=O)c1cc(S(=O)(=O)NCc2ccccc2)[nH]n1 | 124% (inactive)
31 | CCCNS(=O)(=O)c1ccc2[nH]c(=O)[nH]c2c1 | 96% (inactive)
32 | COc1ccc(Cn2nnc3c(=O)[nH]c(C4CCCN(C(=O)c5ccccc5Cl)C4)nc32)cc1OC (stereo not drawn) | 80% (inactive)
33 | CCCCOc1ccc(C(=O)N(Cc2nc(-c3ccc(Cl)cc3)no2)C(C)C)cc1 | 59% (inactive)
34 | Cc1ccc(-n2ncc(C(=O)NCCN3CCc4ccccc4C3)c2C2CCNCC2)cc1C | 95% (inactive)
35 | CCN(CCN(C)C)C(=O)Cn1ncc2c([nH]c3ccc(C)cc32)c1=O | 88% (inactive)
36 | COc1ccc(NC(=O)CN(c2cccc(C)c2C)S(=O)(=O)c2ccccc2)cc1OC | 61% (inactive)
37 | O=C(NC1CCCC1)c1ccc2c(=O)n(Cc3ccccc3)c(SCc3ccccc3F)nc2c1 | 0% (active)
38 | CCN1CCSc2ccc(C(=O)NCc3cccc(F)c3)cc21 | 61% (inactive)
39 | O=C(Cn1cc(SCc2ccccc2Cl)c2ccccc21)N1CCCCCC1 | 74% (inactive)
40 | COc1cccc(Nc2nc(-c3ccccc3)c3cc(C)ccc3n2)c1 | 12% (active)

Row | Structure (SMILES) | survival
41 | CC(C)c1ccc(OCc2cc(=O)n3c4c(sc3n2)CCCC4)cc1 | 73% (inactive)
42 | O=C(Nc1nnc(S(=O)(=O)N2CCCCCC2)s1)c1ccc(Cl)cc1 | 62% (inactive)
43 | O=C(OCC1CCCO1)c1ccc2c(c1)N(Cc1ccc(F)cc1)C(=O)c1ccccc1S2(=O)=O (stereo not drawn) | 101% (inactive)
44 | CCOc1ccccc1NC(=O)Cn1cc(C(=O)c2ccc(Cl)cc2)c(=O)c2ccc(C)nc21 | 87% (inactive)
45 | CCOc1ccc(C(=O)NCc2nc(-c3ccc(Cl)cc3)no2)cc1OCC | 49% (inactive)
46 | CCN(CC)S(=O)(=O)c1ccc2c(c1)nc(CN(C)C(=O)c1cccc(Cl)c1)n2C | 71% (inactive)
47 | CCN(CC)CCNC(=O)CSc1nc2nc(C)c(Cc3ccccc3)c(C)n2n1 | 86% (inactive)
48 | O=C1CN(C(=O)Cc2ccc(F)cc2)C(c2ccccc2)c2cc(Cl)ccc2N1 (stereo not drawn) | 127% (inactive)
49 | CCN(CC)c1ccc(NC(=O)CCS(=O)(=O)c2cccc3nsnc23)c(C)c1 | 44% (active)
50 | Cc1ccc(C)c(NC(=O)C(Cc2ccccc2)n2cccc2)c1 (stereo not drawn) | 107% (inactive)
51 | CCOC(=O)C1CCCN(C(=O)c2ccc3c(c2)N(Cc2cccc(Cl)c2)C(=O)c2ccccc2S3(=O)=O)C1 (stereo not drawn) | 64% (inactive)
52 | Cc1cccc2c(=O)cc(CSc3ccccc3NC(=O)c3cccc(Br)c3)[nH]c12 | 86% (inactive)
53 | COc1ccc(CNC(=O)c2cc3c(=O)n(Cc4ccco4)ccc3nc2C)c(OC)c1 | 67% (inactive)
54 | COc1ccc(-n2nnc(C(=O)Nc3ccccc3F)c2N)cc1 | 68% (inactive)
55 | COc1ccc(C(Nc2ccccn2)c2ccc3ccc(C)nc3c2O)cc1C (stereo not drawn) | 40% (active)
56 | Cc1ccc(-n2ncc3c(NCCC4=CCCCC4)ncnc32)cc1 | 20% (active)
57 | Cc1cccc(N2CCN(C(=O)Cn3ncc4c5ccccc5n(C)c4c3=O)CC2)c1C | 73% (inactive)
58 | Cc1ccc(-c2noc(CNC(C)C)n2)cc1 | 77% (inactive)
